{
  "source": "PubChem BioAssay (Tox21)",
  "note": "Where “and” joins values, the source holds several entries; their conditions need not be identical. Identical values can stand only once. Records with an inconclusive call do not appear. Calls of active or inactive are those of the source. Calls come from the whole dose curve; as a rule, active = well fitted cell-killing curve with a large enough effect in the repeat runs; inconclusive = weak or mixed curves; inactive = no such curve, though single readings can be large or run the other way. % is set by controls: 0 for no effect and ±100 for the full control effect; potency is the fitted concentration of half-maximal effect.",
  "data": [
    {"experiment": "qHTS assay to identify small molecule antagonists of the peroxisome proliferator-activated receptor delta (PPARd) signaling pathway - cell viability counter screen (AID 743213); note: nearly all actives have a fitted effect of over 50% in size", "settings": "PPARd-bla HEK293H viability, CellTiter-Glo luminescence, 17 h; series mostly up to 62 µM; viability change, negative = cytotoxic: at the top concentration", "description": "U.S. Tox21 Program National Center for Advancing Translational Sciences [NCATS] NIH Chemical Genomics Center [NCGC] U.S. Environmental Protection Agency [EPA] National Institutes of Environmental Health Sciences [NIEHS] National Toxicology Program [NTP] U.S. Food and Drug Administration [FDA] Tox21 Assay Overview: The peroxisome proliferator-activated receptors (PPARs) are lipid-activated transcription factors of the nuclear receptor superfamily with three distinct subtypes namely PPAR alpha, PPAR delta (PPARd) and PPAR gamma. All these subtypes heterodimerizes with Retinoid X receptor (RXR) and have different physiological functions. […] To identify the compounds that inhibit PPAR-delta signaling, GeneBLAzer PPAR delta UAS-bla HEK293H cell line (Invitrogen, Carlsbad, CA, USA) containing a beta-lactamase reporter gene under the control of an Upstream Activator Sequence (UAS) was used to screen the Tox21 compound library. The cytotoxicity of the Tox21 compound library against the PPARd-bla cell line was tested in parallel by measuring the cell viability using CellTiter-Glo assay (Promega, Madison, WI) in the same wells.\nTox21 Assay Protocol Summary: PPARd-bla cells were dispensed at 3000 cells/5uL/well in 1536-well black wall/clear bottom plates using a Multidrop Combi (Thermo Fisher Scientific, Waltham, MA) dispenser. After the assay plates were incubated at 37 C and 5% CO2 for 5 h, 23 nL of compounds dissolved in DMSO, positive controls or DMSO only was transferred to the assay plate by a Pintool station (Kalypsys, San Diego, CA), followed by addition of 1ul L165041 (300 nM, final concentration in the wells). The assay plates were incubated at 37 C for 17 h, and then 1 uL of LiveBLAzerTM B/G FRET substrate was added using a Bioraptr Flying Reagent Dispenser (FRD) workstation (Beckman Coulter, Indianapolis, IN, USA). The assay plates were incubated at room temperature for 2 h and fluorescence intensity was measured by an Envision plate reader (PerkinElmer, Shelton, CT). For cell viability readout that measures cytotoxicity, 3 ul/well of CellTiter-Glo reagent was added into the assay plates using a Bioraptr FRD. After 30 min incubation at room temperature, the luminescence intensity in the plates was measured using a ViewLux plate reader (PerkinElmer).", "values": [
      {"smiles": "CC(=O)c1cc(C(C)(C)C)cc2c1CCC2(C)C", "viability change, negative = cytotoxic": "2.21% (inactive)"},
      {"smiles": "BrC(Br)Br", "viability change, negative = cytotoxic": "-0.0419% (inactive)"},
      {"smiles": "BrC(Br)C(Br)(Br)Br", "Potency": "39.1 µM (active)"},
      {"smiles": "Cc1cc(C(C)(C)c2cc(C)c(O)c(C)c2)cc(C)c1O", "Potency": "42.2 µM (active)"},
      {"smiles": "O=C1c2ccccc2C(=O)C1C(=O)C(c1ccccc1)c1ccc(Cl)cc1", "note": "(stereo not given)", "viability change, negative = cytotoxic": "-16.3% (inactive)"},
      {"smiles": "O=[N+]([O-])c1ccc(Oc2ccc(C(F)(F)F)cc2[N+](=O)[O-])cc1", "viability change, negative = cytotoxic": "23.4% (inactive)"},
      {"smiles": "O=C(CCl)Nc1ccccc1", "viability change, negative = cytotoxic": "-5.09% (inactive)"},
      {"smiles": "Cc1cc(N=Nc2ccccc2C)ccc1N", "viability change, negative = cytotoxic": "-2.84% (inactive)"},
      {"smiles": "OC(c1ccc(Cl)cc1)(c1ccc(Cl)cc1)C(Cl)(Cl)Cl", "viability change, negative = cytotoxic": "10.2% (inactive)"},
      {"smiles": "O=c1c(C2CC(c3ccc(-c4ccc(Br)cc4)cc3)Cc3ccccc32)c(O)sc2ccccc12", "note": "(stereo not given)", "viability change, negative = cytotoxic": "-25% (inactive)"},
      {"smiles": "Clc1ccc(COC(Cn2ccnc2)c2ccc(Cl)cc2Cl)cc1", "note": "(stereo not given)", "Potency": "40.7 µM (active) and 24.4 µM (active)"},
      {"smiles": "CCCN(CCC)c1c([N+](=O)[O-])cc(S(N)(=O)=O)cc1[N+](=O)[O-]", "Potency": "37 µM (active)"},
      {"smiles": "CC(=O)OC1(c2ccccc2)CCN(CCc2ccccc2)CC1", "viability change, negative = cytotoxic": "-26.7% [at 80.4 µM] (inactive)"},
      {"smiles": "N#CSCSC#N", "Potency": "44.6 µM (active) and 48.5 µM (active)"},
      {"smiles": "CCCN(CCC)CCc1c[nH]c2ccccc12", "viability change, negative = cytotoxic": "-10.7% [at 80.4 µM] (inactive)"},
      {"smiles": "CCN(CC)c1c([N+](=O)[O-])cc(C(F)(F)F)c(N)c1[N+](=O)[O-]", "viability change, negative = cytotoxic": "-8.37% (inactive)"},
      {"smiles": "CC(C)CC(C)Nc1ccc(Nc2ccccc2)cc1", "note": "(stereo not given)", "Potency": "38.3 µM (active)"},
      {"smiles": "C[C@]12Cc3nonc3C[C@@H]1CC[C@@H]1[C@@H]2CC[C@@]2(C)[C@H]1CC[C@]2(C)O", "viability change, negative = cytotoxic": "-6.54% (inactive)"},
      {"smiles": "Clc1ccc(CO/N=C(\\Cn2ccnc2)c2ccc(Cl)cc2Cl)c(Cl)c1", "viability change, negative = cytotoxic": "17.3% (inactive)"},
      {"smiles": "Clc1ccc(CSC(Cn2ccnc2)c2ccc(Cl)cc2Cl)cc1", "note": "(stereo not given)", "Potency": "33.5 µM (active)"},
      {"smiles": "CN(C)CCc1c[nH]c2ccc(O)cc12", "viability change, negative = cytotoxic": "2.46% [at 80.4 µM] (inactive)"},
      {"smiles": "Cc1ccc(OP(=O)(Oc2ccccc2)Oc2ccccc2)cc1", "viability change, negative = cytotoxic": "-10.1% [at 80.4 µM] (inactive)"},
      {"smiles": "CC1(c2ccc(Oc3ccccc3)cc2)OC(=O)N(Nc2ccccc2)C1=O", "note": "(stereo not given)", "Potency": "43.9 µM (active)"},
      {"smiles": "BrCBr", "viability change, negative = cytotoxic": "-4.34% [at 80.4 µM] (inactive)"},
      {"smiles": "COP(=O)(OC)SCn1c(=O)oc2cc(Cl)cnc21", "viability change, negative = cytotoxic": "0.152% (inactive)"},
      {"smiles": "O=CC(Br)(Br)Br", "Potency": "48.8 µM (active)"},
      {"smiles": "C[C@H]1O[C@@H](O[C@H]2[C@@H](O)C[C@H](O[C@H]3[C@@H](O)C[C@H](O[C@H]4CC[C@@]5(C)[C@H](CC[C@@H]6[C@@H]5CC[C@]5(C)[C@@H](C7=CC(=O)OC7)CC[C@]65O)C4)O[C@@H]3C)O[C@@H]2C)C[C@H](O)[C@@H]1O", "Potency": "19.6 nM (active) and 84.1 nM (active)"},
      {"smiles": "CC(=O)O[C@H]1CC[C@@]2(C)C(=CC[C@@H]3[C@@H]2CC[C@]2(C)C(=O)CC[C@@H]32)C1", "viability change, negative = cytotoxic": "-4.77% (inactive)"},
      {"smiles": "C=CC(=O)OCC(COC(=O)C=C)(COC(=O)C=C)COC(=O)C=C", "Potency": "12.3 µM (active)"},
      {"smiles": "Fc1cccc(Cl)c1CCl", "viability change, negative = cytotoxic": "3.77% (inactive)"},
      {"smiles": "CCOC(=O)OC1=C(c2cc(C)ccc2C)C(=O)NC12CCC(OC)CC2", "note": "(stereo not given)", "viability change, negative = cytotoxic": "-20% (inactive)"},
      {"smiles": "CCCCCCCCCCCCCCCC[n+]1ccccc1", "Potency": "25.7 µM (active) and 21.9 µM (active) and 24.2 µM (active)"},
      {"smiles": "ClC1=C(Cl)C2(Cl)C3C(Cl)C=CC3C1(Cl)C2(Cl)Cl", "note": "(stereo not given)", "Potency": "inactive"},
      {"smiles": "COc1ccc(OC)c(CC(C)N)c1", "note": "(stereo not given)", "viability change, negative = cytotoxic": "-0.163% [at 80.4 µM] (inactive)"},
      {"smiles": "CN(C)C(=S)S", "Potency": "5.45 µM (active) and 7.76 µM (active)"},
      {"smiles": "O=c1[nH]c2ccccc2n1C1CCN(CCCC(c2ccc(F)cc2)c2ccc(F)cc2)CC1", "Potency": "21.9 µM (active) and 29.8 µM (active)"},
      {"smiles": "COc1cccc2c1C(=O)c1c(O)c3c(c(O)c1C2=O)C[C@@](O)(C(=O)CO)CC3OC1CC(N2CCOC(OC)C2)C(O)C(C)O1", "note": "(stereo not given in full)", "viability change, negative = cytotoxic": "-27.4% (inactive)"},
      {"smiles": "COP(=S)(OC)Oc1cc(Cl)c(Br)cc1Cl", "viability change, negative = cytotoxic": "-6.66% (inactive)"},
      {"smiles": "[Hg+2].[I-].[I-]", "Potency": "3.47 µM (active)"},
      {"smiles": "O=C/C(Cl)=C(/Cl)C(=O)O", "Potency": "inactive"}
    ]}
  ]
}
